# Experimental data as given in PubChem BioAssay (NCI).
# The panel holds about 83,000 compounds, 20% with a hit somewhere; the sample as a whole holds those more often.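 Single-dose data. Exposure time 48 hours. Values below 10 considered active.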 Values without a mark were called inactive. Calls of active or inactive are those of the source. Where a SMILES comes first, the peptide text is derived from it. [ ]: non-standard residue; d: D form. ξ: configuration not given here. ξD = NC(CC(=O)O)C(=O)O
# Key:
# Test in all cases: NCI-60 one-dose screen, 48 h (100 = growth as untreated, 0 = no growth, -100 = all killed)
# Details in all cases: 10 µM unless noted
# [1] = system: NCI-H23 lung
# [2] = system: NCI-H226 lung
# [3] = system: NCI-H322M lung
# [4] = system: HOP-62 NSCLC
# [5] = system: NCI-H460 lung
# [6] = system: HOP-92 NSCLC
# [7] = system: NCI-H522 lung
# [8] = system: A549/ATCC NSCLC
# [9] = system: 786-0 renal
# [10] = system: COLO 205 colon
# [11] = system: DU-145 prostate
# [12] = system: K-562 leukemia
# [13] = system: MDA-MB-231 breast
# [14] = system: RXF 393 renal
# [15] = system: SF-268 CNS
# [16] = system: SF-295 CNS
# [17] = system: SF-539 CNS
# [18] = system: UACC-257 melanoma
# [19] = system: M14 melanoma
# [20] = system: MALME-3M melanoma
Structure (SMILES),growth [1],growth [2],growth [3],growth [4],growth [5],growth [6],growth [7],growth [8],growth [9],growth [10],growth [11],growth [12],growth [13] [%],growth [14],growth [15],growth [16],growth [17],growth [18],growth [19],growth [20]
CC(=O)c1ccc2c(c1)CCc1ccccc1-2,107%,94.7%,116%,88.5%,107%,95.3%,110%,91%,83.7%,110%,115%,115%,109,97.4%,101%,94.2%,96.8%,98.2%,107%,
NC(=S)Nc1ccc2c(c1)Cc1ccccc1-2,83.1%,77.8%,89.2%,84.2%,94.8%,63.9%,62.9%,72.5%,115%,98.2%,108%,82%,69.5,102%,90.5%,98.7%,,69.9%,99.7%,88.4%
COc1ccc2c(c1OC)OCC(CN(C)C)C2=O (stereo unspecified),104%,97.6%,111%,100%,122%,52.1%,-81% (active),98.9%,92.7%,-75.2% (active),91.9%,-100% (active),96.7,98%,110%,96.2%,97.1%,99.1%,98.5%,71.5%
CCCOC(=O)c1nc(N(CC2CCCCC2)C(=O)NC)sc1/N=C/c1ccccc1,31.1%,56.8%,57.9%,25.5%,2.34% (active),15.5%,-18.4% (active),13.6%,9.27% (active),18.6%,44.7%,2.2% (active),,-8.78% (active),32%,15.1%,-27.9% (active),37.5%,6.82% (active),12.4%
CCCCCCCCCCCC[S+](C)CC(=O)[O-] (stereo unspecified),25.9%,44.3%,89.4%,38.7%,54%,30.7%,46.5%,68.4%,23.3%,2.95% (active),54.8%,30.7%,,0.613% (active),30.6%,38.6%,53.7%,56.7%,43.7%,51.2%
CCc1cccc(CC)c1N1C(=O)C=CC1=O,108%,117%,95.3%,83.7%,96.1%,56.5%,91.6%,71.9%,82.5%,75.8%,112%,23.8%,132,,97.6%,106%,107%,81.6%,86.6%,121%
CCC1C[N+]2=C(c3cc(OC)c(OC)cc3CC2)c2c1cc1n2CCc2cc(OC)c(OC)cc2-1 (stereo unspecified),43%,65.7%,98.6%,55.9%,21.5%,-2.62% (active),17%,56.9%,66.3%,-35.4% (active),49%,21.5%,46.1,88.7%,33.3%,63.6%,31.9%,,36.1%,29.9%
CC1CC(C)(C)OB(OC(C)CC(C)(C)OB2OC(C)CC(C)(C)O2)O1 (stereo unspecified),93%,107%,102%,91.6%,111%,101%,81.6%,93.8%,98.4%,93.8%,102%,96.1%,,116%,102%,105%,104%,94.8%,,111%
Oc1c(Cl)cc(Cl)cc1C=NCC1CCC(CN=Cc2cc(Cl)cc(Cl)c2O)CC1 (stereo unspecified),102%,97%,75.5%,95.1%,108%,76.6%,91.6%,106%,96.7%,112%,104%,66.8%,,90.9%,70.9%,98%,89.3%,111%,90.4%,89.6%
CC(C)N=C(N)/N=C(\N)Nc1ccc2ccc3ccccc3c2c1,-88.1% (active),-67.6% (active),-89.9% (active),-84.5% (active),-58.1% (active),-68.6% (active),-84.8% (active),-65.2% (active),-70.1% (active),-92% (active),-89.5% (active),-42.3% (active),,-89.7% (active),-64.7% (active),-89.1% (active),-98.9% (active),-79.1% (active),-76.8% (active),-89.6% (active)
NCC(=O)NC(CC(=O)O)C(=O)O (stereo unspecified) (H-Gly-[ξD]-OH),108%,100%,104%,101%,110%,100%,87.1%,103%,100%,119%,105%,106%,,109%,107%,101%,99.3%,96.5%,104%,98.1%
CC(=O)C1Cc2ccccc2C1=O (stereo unspecified),95.4%,103%,89.5%,90.5%,111%,105%,122%,106%,103%,121%,106%,116%,98.8,,103%,100%,99.6%,89.8%,109%,94.3%
Clc1ccccc1C(c1ccccc1)(c1ccccc1)n1ccnc1,41.9%,29.2%,61.8%,34.3%,51.4%,19.7%,28.1%,,48.3%,24%,60.1%,17%,59.1,23.6%,57.5%,19%,52%,54.4%,31%,39.7%
O=C1C=CC(=O)N1c1cccc2c1CCCC2,106%,96.4%,91.9%,105%,109%,84.2%,11.6%,,105%,49.1%,103%,57.1%,106,94.1%,101%,90.6%,105%,103%,110%,85.5%
CCCCCCCCCCCC1=NCCCN1CCCC,94.2%,103%,98.1%,94.6%,101%,74.8%,97.6%,,99.1%,98%,103%,80.3%,78.8,122%,101%,101%,110%,92.3%,100%,106%
Oc1ccccc1N=Cc1ccccc1,64.2%,86.3%,87.5%,99.1%,94.4%,102%,81.1%,98.2%,,125%,83.5%,48.6%,,117%,89.9%,111%,108%,94.3%,87.6%,95.6%
O=C(O)c1ccc2c(c1)C(=O)c1ccccc1C2=O,103%,92%,102%,90.9%,105%,93.9%,98.6%,,103%,100%,98.5%,88.7%,94.1,110%,98.3%,100%,97.7%,,101%,102%
